Assay results taken from PubChem BioAssay (NCI).
This is part of a sample that, as a whole, favours compounds with a hit. Of some 83,000 tested, about 20% had one in any assay.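 Each cell line was grown in a 96-well plate and treated with one concentration of compound for 48 hours. Values below 10 were considered active.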 A number with no mark means an inactive call. Calls of active or inactive are those of the source.

These molecules were tested on HL-60(TB) leukemia (assay: NCI-60 one-dose screen, 48 h (100 = growth as untreated, 0 = no growth, -100 = all killed)). Details: 10 µM unless noted.

| SMILES | growth |
| --- | --- |
| COc1ccc2cc(-c3nc4ccccc4s3)c(Cl)nc2c1OC | 91.4% |
| OCCNCCNC(Cc1ccc(Cl)cc1)c1ccccc1 (stereo not given) | 76.4% |
| COc1ccc(S(=O)(=O)NCCCNc2nccc(-c3c(-c4cccc(N)c4)nc4sccn34)n2)cc1 | 112% |
| COc1ccc(/C=C2\COc3ccc(-c4ccccc4)cc3C2=O)cc1O | -34% (active) |
| O=C(/C=C/C12c3ccccc3C(c3ccccc31)C1C(=O)NC(=O)C12)c1ccccn1 (stereo not given) | -11.5% (active) |
| C1=CC2=CC=C3C=CC=C4C(c5nc6c7ccccc7c7ccccc7c6[nH]5)=CC(=C1)C2C34 (stereo not given) | 111% |
| COc1ccc(C(O)c2cc3c(N)c(C(=O)Nc4cccc(Cl)c4C)sc3nc2C)cc1 (stereo not given) | -51% (active) |
| CN1C(=O)CCC(N2C(=O)c3cccc(NCCOCCOCCNC(=O)c4cc5c(o4)C(=O)c4ccccc4C5=O)c3C2=O)C1=O (stereo not given) | 0.337% (active) |
| COc1ccc(C2CC(=O)Oc3c(OC)c4c(c(OC)c32)OCO4)cc1 (stereo not given) | 95.6% |
| C[C@@H]1CC[C@@H]2[C@@H]1[C@H](OC(=O)/C=C/c1ccccc1)[C@]1(C3CCCCC3)C[C@@H](OC(=O)CO)[C@@]2(C)O1 | 74.5% |
| CN(C)CC#Cc1ccc2ncc(C#N)c(Nc3ccc(F)c(Cl)c3)c2c1 | 26.8% |
| O=C(c1ccccc1)N(C(=S)NCCc1ccc(Cl)cc1)c1ccc(Cl)cc1 | 23% |
| N#CN1CC[C@H](C(=O)Nc2cc3cc(C(N)=O)ccc3cn2)C1 | -37.1% (active) |
| CCOC(=O)c1ccc(C(=N)N)cc1 | 103% |
| CCCCOCC(=O)NC(NP(=O)(N(C)C)N(C)C)C(Cl)(Cl)Cl (stereo not given) | 100% |
| c1cc(OCCN2CCCC2)ccc1CNc1ccc2nc(CCC3CCCCC3)[nH]c2c1 | -4.69% (active) |
| COc1ccc(C2=Nc3c(N)ncnc3NC(c3cccc(Nc4ccnc5cc(C(F)(F)F)ccc45)c3)C2)cc1 (stereo not given) | 42.7% |
| O=c1cc(N/N=C/c2ccc(F)cc2)c2cc(Cl)ccc2[nH]1 | -9.23% (active) |
| O=C1Nc2ccc(Br)cc2C12Oc1ccccc1C1CC(c3ccc(F)cc3)=NN12 (stereo not given) | 92.9% |
| Nc1ccc2c(c1)C(=O)NC2=O | 71.1% |

| SMILES | growth |
| --- | --- |
| O=C(Nc1ccc(Nc2ncccn2)cc1)NC1C=c2ccccc2=CC1 (stereo not given) | 74.1% |
| Cn1c2ccccc2c2c3[nH][nH]c(=O)c3c3c4ccccc4[nH]c3c21 | 4.77% (active) |
| OCCNC(=S)Nc1ccc(-c2nc(N3C[C@H]4CC[C@@H](C3)O4)c3cccn3n2)cc1 | 38.2% |
| O=C(Nc1cc(=O)[nH]c(=O)[nH]1)C(Cl)Cl | 99.4% |
| CCN(CC)CCCNc1cc(OC)cc2cccnc12 | 94.7% |
| CCOC(=O)c1ccc(NC(=O)Nc2nncs2)cc1 | 5.62% (active) |
| CNC(=O)c1cc(Oc2ccc(NC(=O)c3nc(S(C)(=O)=O)sc3-c3ccc(F)cc3)cc2)ccn1 | 27.2% |
| C=C(c1ccc(C(=O)O)c(F)c1)c1cc2c(cc1C)C(C)(C)C=CC2(C)C | 86.3% |
| Nc1ccc(C(=O)Nc2cccc(C(=O)Nc3ccc4c(O)c(N=Nc5ccc(N=Nc6ccc(S(=O)(=O)O)cc6)cc5)c(S(=O)(=O)O)cc4c3)c2)cc1 | 89.1% |
| CCSc1ncc(Br)c(Sc2nc(N)nc3nc[nH]c23)n1 | 87.8% |
| COc1ccc(/C=C(\c2cc(OC)c(OC)c(OC)c2)c2nnc(-c3cccs3)o2)cc1 | 92% |
| CSc1ccccc1C#C/C=C\C#Cc1ccccc1N1CCCC1=O | -33.4% (active) |
| CCC#CC[C@H](O)C/C=C1/C(=O)C=C[C@@H]1C/C=C\CCCC(=O)OC | 2.22% (active) |
| Cc1cc(Nc2nc(C(=O)Nc3ccccc3)nc3ccccc23)n[nH]1 | 63.5% |
| Cc1ccc(Nc2cccc3ccccc23)cc1 | 96.2% |
| C=CN(C(=O)N1CCN(c2cc3c(cc2F)c(=O)c(C(=O)O)cn3C2CC2)CC1)c1nc(-c2ccc(C)cc2)cs1 | -27.2% (active) |
| O=C(O)COc1ccc(OCC(=O)O)cc1 | -1.78% (active) |
| c1ccc(-c2nc3nonc3nc2-c2ccccc2)cc1 | 85.3% |
| COc1cc(/C=C/C(=O)c2cc(-c3ccc(F)cc3)ccc2O)cc(OC)c1OC | 39.5% |
| CCN1C(=O)N(CC)C2C1NN=c1s/c(=C\c3ccc(Br)cc3)c(=O)n12 (stereo not given) | -30.5% (active) |
